Measured values from PubChem BioAssay AID1851 (National Center for Advancing Translational Sciences (NCATS), 2009).
“And” between values parts separate entries of the source, which are not always exact repeats. Equal values may be shown once. Hit rate of the full screen: of about 16,000 compounds, about 2,600 (16%) were called active. Roughly 20% stayed inconclusive and do not appear here. The list is a sample of the results. Values without a mark were called inactive. The call rests on the fitted dose curve; in most records, active means well fitted curve in the direction sought with a large enough effect; inconclusive means small, poorly fitted or top-dose-only effect, or effect the other way; inactive means no such curve, though single readings can be large or run the other way.

Biological target: Cytochrome P450 2D6 (Homo sapiens) (UniProt P10635)
Assay: Cytochrome panel assay with activity outcomes
Settings: recombinant CYP, pro-luciferin dealkylation, luminescence, p450-cyp2d6; series mostly up to 57.1 µM; activity, negative = inhibition: at the top concentration
On the % scale 0 is the no-effect control and ±100 the full control effect.

Cytochrome P450 2D6 (Homo sapiens), sequence (P10635 whole entry, looked up): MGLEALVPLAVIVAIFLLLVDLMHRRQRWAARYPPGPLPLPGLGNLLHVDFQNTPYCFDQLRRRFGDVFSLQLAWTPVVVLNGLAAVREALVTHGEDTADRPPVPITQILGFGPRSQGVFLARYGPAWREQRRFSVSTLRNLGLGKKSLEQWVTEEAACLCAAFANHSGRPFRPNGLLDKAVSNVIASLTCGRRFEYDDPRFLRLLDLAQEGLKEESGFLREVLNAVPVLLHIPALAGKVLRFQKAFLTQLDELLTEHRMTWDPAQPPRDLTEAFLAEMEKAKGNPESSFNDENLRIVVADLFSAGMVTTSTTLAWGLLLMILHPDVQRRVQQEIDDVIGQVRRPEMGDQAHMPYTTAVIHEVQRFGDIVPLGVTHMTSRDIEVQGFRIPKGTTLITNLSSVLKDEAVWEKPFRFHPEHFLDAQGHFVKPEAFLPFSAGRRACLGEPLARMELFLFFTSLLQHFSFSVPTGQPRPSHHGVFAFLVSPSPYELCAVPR

| Structure (SMILES) | activity, negative = inhibition | AC50 |
| --- | --- | --- |
| Cn1c(=O)[nH]c(=O)c2c1nc(NCCCO)n2CCCc1ccccc1 | -3.72% | – |
| C=CCN(CC=C)C(=S)NC(=O)c1ccc(OC)c(Br)c1 | – | 0.708 µM (active) |
| CC1(C)CCCN(C(=O)c2coc(=O)c(Br)c2)C1 | -10.2% | – |
| CC(=O)Nc1ccc(OCC(O)Cn2c3ccccc3c3ccccc32)c(C)c1 (stereo not drawn) | – | 14.1 µM (active) |
| CCCCCCCCCCCCCCCC[N+](C)(C)CCN(Cc1ccc(OC)cc1)c1ncccn1 | – | 12.6 µM (active) |
| CCC/C=C(\CCC)C(NC(=O)OCC(C)C)c1ccc(C(=O)OC)cc1 (stereo not drawn) | -9.01% | – |
| COc1cc(CC(=O)O)c(C(C)=O)cc1OC | -1.85% | – |
| CCN=C(Nc1ccc(Cl)cc1)c1cccnc1 | -28.9% | – |
| CC1CCC2(CC1)N=C(N)Nc1nc3ccccc3n12 (stereo not drawn) | – | 2.82 µM (active) |
| C[C@@H](N=C(N)N)C(=O)O | 9.93% [at 11.4 µM] | – |
| COc1ccc(-n2c(=O)c(CCc3ccccc3)nc3cncnc32)cc1 | -18.1% | – |
| COC(=O)\C(C(C)=O)=C(/C=C/C=C/C=C/N(C)C)N(C)C | -21.3% | – |
| Cc1ccc(C(=O)COC(=O)c2ccccc2N2C(=O)C3C4CCC(C4)C3C2=O)cc1C (stereo not drawn) | -11.3% | – |
| C[C@@H](Cc1cccc(C(F)(F)F)c1)NCCOC(=O)c1ccccc1 | – | 0.0158 µM (active) |
| CC(C)Oc1ccc(C2CC(=O)NC3=C2C(=O)CCC3)cc1 (stereo not drawn) | -8.75% | – |
| CCOC(=O)N/N=C1/C[C@@H](O)[C@@H](O)[C@@H]2[C@@H]3C(=O)N(Cc4ccccc4)C(=O)[C@H]3CC[C@H]12 | 9.96% [at 11.4 µM] | – |
| Cc1ccc(C(=O)c2c[nH]c(C(=O)NCCCN3CCOCC3)c2)cc1 | 1.79% | – |
| CCSc1nc2ccccc2n1C(=O)/C=C\c1ccc(OC)c(OC)c1 | -26.1% | – |
| N[C@@](CCc1ccccc1)(C(=O)O)c1ccccc1 | 0.379% [at 11.4 µM] | – |
| CS(=O)(=O)c1nc2ccccc2n1Cc1ccccc1 | -21.3% | – |
| CN1CCN(C(=O)C(C(=O)c2ccc(F)cc2)n2ccccc2=O)CC1 (stereo not drawn) | 6.96% | – |
| CN1CCN(c2ncc3nc(-c4cc(F)cc(F)c4)c(=O)n(CCC#N)c3n2)CC1 | 17.6% | – |
| CCOc1ccc(-n2c(=O)[nH]cc(C(=O)N3CCCc4ccccc43)c2=O)cc1 | 3.05% | – |
| CNc1cc(N2CCCCCC2)ccc1[N+](=O)[O-] | -8.75% | – |
| Nc1nnc(C(c2ccccc2)c2ccccc2)s1 | -4.84% | – |

| Structure (SMILES) | activity, negative = inhibition | AC50 |
| --- | --- | --- |
| Cc1ccc(COn2c(-c3ccc(Cl)cc3)nc3ccc([N+](=O)[O-])cc32)cc1 | -20.1% | – |
| COc1cccc(Cn2c(=O)c(-c3cccs3)nc3cnc(N4CCN(C)CC4)nc32)c1 | -4.92% | – |
| COC(=O)c1nn(C23CC4CC(CC(C4)C2)C3)c2c1C(=O)N(c1ccc(F)cc1)C2=O | 1.92% | – |
| N#Cc1cccc(-c2nc(NCCN3CCOCC3)c3ccccc3n2)c1 | – | 7.94 µM (active) |
| CN(Cc1ccco1)c1ncncc1-c1cccc(C#N)c1 | -15% | – |
| CCCCOC(=O)Nc1ccccc1C(=O)OC | -3.17% | – |
| [O-][N+]1(CC[N+]2([O-])CCCCC2)CCCCC1 | 3.01% [at 11.4 µM] | – |
| N#CC(c1ccccn1)(c1ncc(C(F)(F)F)cc1Cl)N1CCOCC1 (stereo not drawn) | 7.02% | – |
| CCOC(=O)c1c(C)nc2c(c1-c1ccccc1)C(=O)CC(C)(C)C2 | -2.11% | – |
| O=C(O)C1=C/C(=C(/c2ccccc2)c2cc(C(=O)O)c(O)c3ccccc23)c2ccccc2C1=O | 14% [at 11.4 µM] and -3.21% [at 11.4 µM] | – |
| Cc1ccc2nc(-c3ccccc3)cc(C(=O)NCCCn3ccnc3)c2c1 | – | 5.01 µM (active) |
| CCSc1ccc2c(c1)N(CCCN1CCN(C)CC1)c1ccccc1S2 | – | 2.51 µM (active) |
| Cc1cc(C(=O)O)c(=O)[nH]c1C | 15.7% | – |
| O=C1c2cccc3c(Cl)ccc(c23)C(=O)N1O | 10.7% | – |
| NC(=O)C1CCN(C(=O)OCc2ccccc2)CC1 | 8.02% | – |
| CCOC(=O)c1c(C)n(C)c2ccc(OC(=O)c3ccco3)cc12 | -24.3% | – |
| Cc1cnc(CNc2cc(-c3ccoc3)ncn2)cn1 | 9.36% | – |
| [N-]=[N+]=NC[C@@H]1O[C@@H](n2cnc3c(N)ncnc32)[C@@H]2O[C@@H]21 | 3.12% [at 11.4 µM] | – |
| COC(=O)c1ccc(NC(=O)Cn2nc(-c3ccncc3)nc2SCC(=O)Nc2nccs2)cc1 | – | 10 µM (active) |
| COC(=O)C/C=C\[C@@H](C)[C@@H](/C=N\O[C@@H](C)c1cc(-c2c(C)cc(C)cc2C)no1)NS(=O)(=O)c1ccc(C)cc1 | 10.9% [at 11.4 µM] | – |
| O=S(=O)(NCc1cc(-c2ccc(Cl)cc2)no1)c1ccc(Cl)cc1 | – | 0.631 µM (active) |
| CC(C)CCNC1=NCCCCC1 | – | 12.6 µM (active) |
| COc1cc(/C=C(\C#N)C(=O)NCC2CCCO2)c([N+](=O)[O-])cc1OC (stereo not drawn) | -17.7% | – |
| Cc1ccc(CNC(=O)CCNS(=O)(=O)c2ccc3c(c2)c(=O)n(C)c(=O)n3C)cc1 | -11.3% | – |

| Structure (SMILES) | activity, negative = inhibition | AC50 |
| --- | --- | --- |
| Cc1ccc(C)c(NC(=O)C2CC3c4ccccc4C2c2ccccc23)c1 (stereo not drawn) | – | 0.2 µM (active) |
| N#Cc1c(NC(=O)CCN2C(=O)c3ccccc3C2=O)oc(-c2ccccc2)c1-c1ccccc1 | -12.5% | – |
| OC[C@@H](O)CNc1ncnc2ccccc12 | 3.48% [at 11.4 µM] | – |
| CC(C)=C1C(=O)NN(c2ccc(F)c(Cl)c2)C1=O | 14.5% | – |
| Cc1ccc(S(=O)(=O)N(CC(=O)N2CCN(c3ccc(F)cc3)CC2)C2CCCCC2)cc1 | -7.36% | – |
| COc1ccc2[nH]cc(CCNc3nc(-c4ccc(N(C)C)cc4)nc4ccccc34)c2c1 | – | 7.94 µM (active) |
| Nc1nc(SCc2ccccc2)c2ncn(Cc3ccccc3)c2n1 | 9.39% [at 11.4 µM] | – |
| CCN1CCN(C(=O)N[C@H](C(=O)N[C@@H]2C(=O)N3C(C(=O)O)=C(CSc4nnnn4C)CS[C@@H]23)c2ccc(O)cc2)C(=O)C1=O | 1.55% [at 25.6 µM] | – |
| Cc1cc(C)c(S(C)(=O)=O)c(Oc2ccc(C(C)(C)C)cc2)n1 | -9.68% | – |
| CC(C)NC(=O)COC(=O)c1cc(=O)[nH]c2ccccc12 | -3.79% | – |
| Cc1ccc(C(=O)N2CCN(C3c4cccc5cccc(c45)C3NS(=O)(=O)c3ccccc3)CC2)cc1 (stereo not drawn) | – | 2.82 µM (active) |
| CN(C)c1ccc(-c2cc(NCc3ccccc3)ncn2)cc1 | -17.2% | – |
| Cc1cc(SCC(=O)c2ccccc2)nc(SCC(=O)c2ccccc2)n1 | 7.93% | – |
| c1ccc2c(-c3c[nH]c4ccccc34)c3ccccc3nc2c1 | – | 10 µM (active) |
| CCOc1cc(C2CC(=O)c3c(ccc4ccccc34)N2)ccc1O (stereo not drawn) | -0.911% | – |
| CC(Oc1ccccc1)C(=O)Nc1nc2c(s1)C(=O)CC(C)(C)C2 (stereo not drawn) | -26.1% | – |
| CC(=O)[C@@H]1[C@@H]2C(=O)N(C3CCCCC3)C(=O)[C@@H]2C2c3ccccc3C=CN21 (stereo partly drawn) | -46.3% | – |
| CCc1ccc(N2C(=O)c3ccc4c5c(ccc(c35)C2=O)CC4)cc1 | -7.44% | – |
| COc1ccc(NC(=O)CSc2nncn2C)c([N+](=O)[O-])c1 | -8.81% | – |
| Nc1nnnn1/N=C\c1ccc(Cl)c([N+](=O)[O-])c1 | 17% | – |
| OCC1CCCN(Cc2ccc(-c3ccccc3)cc2)C1 (stereo not drawn) | – | 0.1 µM (active) |
| Cc1ccc2[nH]c(-c3ccccc3)c(CN(C)C)c(=O)c2c1 | – | 0.0316 µM (active) |
| COc1ccccc1CCn1c(=O)c(-c2ccc(F)cc2)nc2cncnc21 | 12.9% | – |
| CN(C)c1ccc(-c2ccc3ncnc(NC4CC4)c3c2)cc1 | -18.2% | – |
| Cc1ccc(-c2ccnc(=S)[nH]2)cc1 | -14.8% | – |

| Structure (SMILES) | activity, negative = inhibition | AC50 |
| --- | --- | --- |
| O=C(Nc1cccc(Br)c1)/C(=C\c1cccnc1)NC(=O)c1ccco1 | -9.37% | – |
| CCOC(=O)C1CCCN(C(=O)/C=C/c2cccc([N+](=O)[O-])c2)C1 (stereo not drawn) | -18.6% | – |
| O=S(=O)(c1ccccc1)N1CCC[C@@]2(CCN(C(c3ccccc3)c3ccccc3)C2)C1 | – | 0.631 µM (active) |
| CC(C)(C)OC(=O)[C@H]([C@@H]1N[C@@H](C(=O)O)C(C)(C)S1)N1C(=O)c2ccccc2C1=O | 13.9% [at 11.4 µM] | – |
| CCCNC(=O)Nc1ccc2c(c1)nc(C)n2C | 8.71% | – |
| N#Cc1ccc(CN2CC3(CCN(C(=O)c4cccc(F)c4)CC3)C2)cc1 | -5.46% | – |
| O=C1C2C3C=CC(C3)C2C(=O)N1c1ncn[nH]1 (stereo not drawn) | -1.56% | – |
| O=C(Cc1ccc(Cl)cc1)N1CCN(C(=O)c2ccco2)CC1 | -14.7% | – |
| O=C1[C@@H]2[C@H]3[C@H](O)[C@H](O)C/C(=N/OC[C@@H](O)COCc4ccco4)[C@H]3CC[C@H]2C(=O)N1c1ccc(F)cc1F | -0.021% [at 11.4 µM] | – |
| C[C@@H]1[C@H]2CC[C@@H]3[C@@H]4CC=C5C[C@@H](N(C)C)CC[C@]5(C)[C@@H]4CC[C@@]32CN1C | -2.4% [at 25.6 µM] | – |
| Cc1cnc(CNc2ncncc2-c2ccc(C(=O)N(C)C)cc2)cn1 | 2.19% | – |
| Cc1[nH]n(C(C)(C)C)c(=O)c1Sc1ccc(Cl)cc1 | -25.3% | – |
| O[C@@H](c1cc(-c2ccc(Cl)cc2)nc2ccccc12)[C@@H]1CCCCN1 | – | 0.631 µM (active) |
| O=Nc1c(-c2c(O)[nH]c3ccccc23)[nH]c2ccccc12 | 12.1% | – |
| COC(=O)c1cc(OC)c(OC)cc1NC(=O)CSc1ccccc1 | 4.67% | – |
| C1CNCCOCCNCCN1 | -1.08% | – |
| O=C(N/N=C/c1ccccn1)c1ccc(Br)o1 | 11.8% | – |
| C1CCN(CC[C@@H]2CCCCN2)CC1 | -9.75% [at 11.4 µM] | – |
| O=C(c1ccncc1)N1CCC[C@@]2(CCN(c3ccccn3)C2)C1 | -13.2% | – |
| CC(Oc1ccc(-c2ccccc2)c(F)c1)c1ccn(S(=O)(=O)c2ccc(Cl)cc2)n1 (stereo not drawn) | -8.63% | – |
| COc1ccc2oc(=O)c(C(=O)Oc3ccc(NC(C)=O)cc3)cc2c1 | -14.8% | – |
| CC(=O)N(/N=C1\Sc2ccccc2C1=O)c1ccccc1 | -8.57% | – |
| C[n+]1ccccc1/C=N\O | -1.84% [at 25.6 µM] | – |
